Compound activity from PubChem BioAssay.
Pol beta inh: DNA polymerase beta (human) inhibition; Pol beta primer extension/strand displacement, fluorescence kinetic; Potency, µM (doses to about 114 µM), without a hit: at the highest dose activity change, negative = inhibition, hits mostly inhibitors; AID 485314; hit rate 1.3% among 340,000; P06746; also: % is scaled to controls: 0 for no effect and ±100 for the full control effect
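Pol beta (10 nM) was preincubated with compound for 15 min at room temperature. The reaction was then started with 50 nM substrate and read immediately and after a further 10 min at room temperature.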
Pol eta inh: DNA polymerase eta (human) inhibition; Q9Y253; recombinant Pol eta, fluorescent DNA replication assay; Potency, µM (series often up to 114 µM), without a hit: top-dose activity change, negative = inhibition, hits mostly inhibitors; hit rate 1.2% among 390,000; AID 588591; also: % is scaled to controls: 0 for no effect and ±100 for the full control effect
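Fluorescent replication assay: 50 nM final substrate added after a 15 min room-temperature compound preincubation with 10 nM enzyme. Signal taken at 0 min and again at 10 min.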
POLI inh: blocks human DNA polymerase iota activity. Q9UNA4. Pol iota fluorescent replication assay, 10 min. Potency, µM (top dose mostly 115 µM), for the others: top-dose activity, negative = inhibition, usual class: inhibitors. hit rate 1% among 390,000. AID 588590
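Fluorescent replication assay read twice, at 0 min and 10 min after adding 50 nM (final) substrate. Enzyme (10 nM) and compounds were first incubated 15 min at room temperature; enzyme-free buffer wells were negative controls.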
FEN1 inh: blocks human flap endonuclease 1; hit rate 0.35% among 390,000; Potency, µM (doses to about 114 µM), for inactives: top-dose activity change, negative = inhibition, hits mostly inhibitors; AID 588795; P39748; Recombinant FEN1 flap cleavage, fluorescence, 15 min; also: % is scaled to controls: 0 for no effect and ±100 for the full control effect; nearly all actives have a fitted effect of over 65% in size
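Compounds are tested as a concentration series against 10 nM FEN1; after a 15 min room-temperature preincubation, 50 nM substrate starts cleavage, with plate reads at 0 and 15 min. Normalized responses are fitted by a Hill equation.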
WRN helicase inh: WRN helicase (human) inhibition. WRN helicase unwinding, fluorescent forked duplex, kinetic. Potency, µM (highest dose often 114 µM), for the others: at the highest dose activity change, negative = inhibition, actives largely listed as inhibitors. hit rate 0.46% among 360,000; also: % is scaled to controls: 0 for no effect and ±100 for the full control effect; nearly all actives have a fitted effect of over 55% in size
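WRN at 20 nM final preincubated with compound 15 min at room temperature; reaction started with 100 nM fluorophore/quencher forked duplex oligonucleotide and 2 mM ATP final. Unwinding followed kinetically by red fluorescence (ex 525, em 598 nm).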
Pol kappa inh: inhibitors of human DNA polymerase kappa | Q9UBT6 | purified Pol kappa, fluorescent DNA synthesis assay, 10 min | Potency, µM (titrated, usually from 107 µM), inactives show at the top dose activity, negative = inhibition, actives largely listed as inhibitors | hit rate 0.53% among 400,000 | AID 588579; also: % is scaled to controls: 0 for no effect and ±100 for the full control effect
Target sequence (Q9UBT6 whole entry, looked up): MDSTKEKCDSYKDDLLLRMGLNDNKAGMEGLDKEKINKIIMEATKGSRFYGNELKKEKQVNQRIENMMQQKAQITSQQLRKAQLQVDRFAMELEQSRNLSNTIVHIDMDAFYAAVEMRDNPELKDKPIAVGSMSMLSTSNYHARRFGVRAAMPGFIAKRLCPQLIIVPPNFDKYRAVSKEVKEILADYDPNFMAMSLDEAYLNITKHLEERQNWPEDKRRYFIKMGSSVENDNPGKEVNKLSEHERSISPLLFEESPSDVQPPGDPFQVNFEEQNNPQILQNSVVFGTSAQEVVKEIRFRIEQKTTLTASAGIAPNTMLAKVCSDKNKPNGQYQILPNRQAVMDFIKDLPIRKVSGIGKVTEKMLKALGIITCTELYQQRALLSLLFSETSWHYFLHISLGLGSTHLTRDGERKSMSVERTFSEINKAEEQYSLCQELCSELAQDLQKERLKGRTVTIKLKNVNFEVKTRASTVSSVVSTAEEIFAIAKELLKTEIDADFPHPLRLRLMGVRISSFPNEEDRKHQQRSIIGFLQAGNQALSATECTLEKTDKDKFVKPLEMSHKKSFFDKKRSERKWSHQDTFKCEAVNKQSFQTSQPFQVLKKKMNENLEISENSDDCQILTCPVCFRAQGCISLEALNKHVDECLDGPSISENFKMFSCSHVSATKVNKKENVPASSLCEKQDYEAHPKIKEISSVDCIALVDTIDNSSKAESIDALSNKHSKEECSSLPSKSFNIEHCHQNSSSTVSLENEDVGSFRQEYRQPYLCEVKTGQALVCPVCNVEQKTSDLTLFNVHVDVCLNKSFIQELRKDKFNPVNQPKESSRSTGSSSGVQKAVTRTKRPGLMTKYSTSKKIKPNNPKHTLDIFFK
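Here, compound and 10 nM enzyme are combined for 15 min at room temperature; adding 50 nM substrate (final) starts DNA synthesis, tracked by fluorescence at 0 and 10 min against buffer-only wells.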
* marks the source's active call; other numbers are inactive results; ? = inconclusive; . = not tested or not shown; [ ] = remark or other dose. Rows were chosen to be rich in hits. Some 2.4% of all compounds tested hit in one or more screens of this group. Calls follow the shape of the dose curve; as a rule, active = well fitted curve in the direction sought with a large enough effect; inconclusive = small, poorly fitted or top-dose-only effect, or another doubt; inactive = no such curve, though single readings can be large; an effect the other way counts as inactive or inconclusive. Potency is read from the fitted curve at half-maximal effect.

SMILES	Pol beta inh	Pol eta inh	POLI inh	FEN1 inh	WRN helicase inh	Pol kappa inh
O=C(CSc1nc(-c2ccccc2)nc2ccccc12)Nc1cccc(C(=O)O)c1	0%	35µM*	?	-14%	-14%[11.6 µM]	1%
CC1(C)C(/C=C/C=C/C=C/C=C2\N(CCCCS(=O)(=O)O)c3ccc4ccccc4c3C2(C)C)=[N+](CCCCS(=O)(=O)[O-])c2ccc3ccccc3c21	.	7.1µM*	13µM*	20µM*	45µM*	22µM*
Cc1cccc(N(Cc2cc(=O)[nH]c3ccccc23)C(=O)CCl)c1	?	45µM*	?	-21%	-5%[11.6 µM]	-6%
O=C(NNc1nc2c(F)cccc2s1)c1cc(=O)c2ccccc2o1	?	?	22µM*	1%	-19%[57.1 µM]	-18%
Cc1ccc2cc3cc(C(=O)NCc4ccco4)oc3nc2c1	79µM*	?	?	-24%	?	?
CC1(NC(=O)CC[N+](C)(C)CCO)CS(=O)(=O)CC1S(=O)(=O)[O-] (configuration not stated)	2µM*	.	.	.	.	.
CN(c1nnc(NC(=O)Nc2ccccc2C(F)(F)F)s1)C1CCCCC1	1%	-24%	66%	4%	.	1%
Cc1cnc(C(=O)OCC(=O)c2ccccc2)cn1	.	12%	4%	-8%	4%	9%
O=c1cc(COc2ncnc3ccccc23)nc2sccn12	?	-7%	28µM*	-10%	-10%[57.1 µM]	-26%
CCc1ccccc1NC(=O)CCS(=O)(=O)c1ccc(Br)cc1	35µM*	-18%	0%	-7%	-9%	-18%
COc1cc(C2Nc3cccc4cccc(c34)N2)cc(OC)c1O	45µM*	?	?	-15%	-11%[11.6 µM]	-6%
Cc1ccc2nc(-c3ccc(NC(=O)CN4CCN(C(=O)c5ccco5)CC4)cc3)sc2c1	32µM*	79µM*	28µM*	-3%	?	45µM*
O=C1C(=C2CCCCC2)SC(=S)N1Cc1ccco1	25µM*	?	?	-5%	?	?
Cc1ccccc1NC(=O)CN1CCOCC1	22%	4%	115%	3%	8%	8%
CCOC(=O)c1ccc(NC(=O)c2cc3c(n(-c4ccc(C)cc4)c2=O)CC(C)(C)CC3=O)cc1	-4%	-19%	?	17%	.	89µM*
COc1cc(/C=N/NC(=O)c2ccc3c(c2)OCCO3)cc(Br)c1O	7%	-18%	-1%	-18%	-13%	3%
C[C@H]1COC(=O)O1	.	.	.	.	.	11%[60.1 µM]
CCOc1ccccc1NC(=O)CN1C(=O)C(=O)c2ccccc21	-17%	-14%	19%	-1%	.	-3%
N#CC(C#N)=C1C=CC=CN1/C(=C\c1ccccc1Cl)C(=O)c1ccccc1	0%	-6%	-3%	-11%	50µM*	-11%
CCCC(=O)N(Cc1cc(=O)[nH]c2ccccc12)c1cccc(C)c1	7%	-3%	34%	1%	-2%	-5%
COc1ccc(-n2[nH]c(C)cc2=O)cc1	9%	-11%	1.1µM*	5%	-2%[57.1 µM]	-1%
COc1cc(N2Cc3ccccc3C2)ccc1C=O	11µM*	?	?	-15%	3%	-23%
CCn1c(SCC(=O)Nc2sc3c(c2C(N)=O)CCC(C)C3)nnc1-c1ccco1 (configuration not stated)	56µM*	?	22µM*	?	?	?
Cc1nnc2ccc(-c3cccc(NC(=O)Cc4cccs4)c3)nn12	13µM*	?	35µM*	-4%	-3%[11.6 µM]	?
C#CCOCCOCCOCCNc1nc(N2CCN(C(=O)CCCCCCCCCCNC(=O)Cn3cc(CCCCCN)nn3)CC2)nc(N2CCN(C(=O)CCCCCCCCCCNC(=O)Cn3cc(CCCCCN)nn3)CC2)n1	.	-18%	?	89µM*	79µM*	-14%
SMILES	Pol beta inh	Pol eta inh	POLI inh	FEN1 inh	WRN helicase inh	Pol kappa inh
Cc1cn(C2CC3OCC(NC(=O)C4CCCN4C(=O)OC(C)(C)C)C3O2)c(=O)[nH]c1=O (configuration not stated)	.	.	8%	-4%	.	-1%
O=C(CCC1N=C2c3ccccc3N=C(SCc3cccc(F)c3)N2C1=O)NCc1cccs1 (configuration not stated)	-22%	-14%	-16%	?	.	-14%[60.1 µM]
O=C(Nc1ccccc1-c1ccccc1)c1ccccc1	15%	1%	5%	-13%	-2%	-3%
CCOC(=O)Cc1cc(=O)n2[nH]c(-c3ccc(C)cc3)cc2n1	22µM*	?	79µM*	-5%	-17%[57.1 µM]	-38%
COCCCNC(=O)C1CCN(c2nc3ccc(C)cc3[nH]2)CC1	5%	-7%	18%	16%	.	-6%[60.1 µM]
CCOC(=O)COc1ccc2nsnc2c1Cl	1%	-18%	6%	5%	-5%	-28%
C=C(CN(C)C)C(=O)c1ccc(C)cc1C	.	-10%	?	-10%	18µM*	-5%
C#CCSc1nsc(SCC#C)c1C#N	45µM*	18µM*	20µM*	?	50µM*	?
COc1ccc2c(C)nc(Nc3nc(-c4ccccc4)cc(=O)[nH]3)nc2c1	61%	-15%	57%	-19%	?	1%
Cc1ccccc1-n1sc2cc(F)ccc2c1=O	14%	-11%	82%	79µM*	14µM*	-8%
COC(=O)C1=C[C@@H](C(=O)OC)C2C3=C(C(=O)[C@]2(CC(C)C)NC(=O)c2ccccc2)[C@H](C)n2c(=O)n(C)c(=O)n2[C@@H]3C1 (some centres not stated)	.	.	0%	-14%	.	10%
CC1(C)Cc2c(C#N)c(NCc3ccco3)nc(-c3ccco3)c2CO1	?	14µM*	?	9%	-24%[57.1 µM]	-45%
CCN(CC)c1ccc(C=C2C(=O)OC3(CCCCC3)OC2=O)cc1	1%	-1%	?	?	50µM*	-2%
Cc1csc[n+]1CC(=O)c1ccc(I)cc1	.	.	0%	9%	.	-16%
O=C(O)COc1ccccc1/C=C1\SC(=Nc2ccc(F)cc2)N(c2ccc(F)cc2)C1=O	-5%	56µM*	15%	-34%	0%[11.6 µM]	5%
O=C(Cc1cccc2ccccc12)N/N=C/c1ccc(F)cc1	-2%	-9%	18%	9%	-4%	2%[60.1 µM]
Cc1oc2c(C)c3oc(=O)c(CC(=O)N4CCCCC4)c(C)c3cc2c1C	32%	-10%	19%	-7%	.	-5%
C=CC[n+]1cccc2cc(Br)ccc21	.	.	52%	-2%	.	16%
CN(Cc1ccco1)C(=O)CSc1nn2c(=O)c(C(C)(C)C)nnc2s1	.	79µM*	?	10%	-11%[11.6 µM]	-24%
